# 697 NFkB inh: inhibitors of the PMA/ionomycin-induced NF-kB reporter in 697 B cells; 697 B-cell NF-kB luciferase reporter, 16 h; inhibition, % at 4 µM; actives 0.33% (n = 330,000); in the data active = inhibition above about 35%
# Cardio protect: protects H9c2 cardiomyocytes from peroxide injury | H2O2 injury protection, ATPLite, 2 h | protection from H2O2 cell death, % at 20 µM | actives 0.63% (n = 360,000);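 active = compounds giving at least 50% protection of heart cells from peroxide-induced death in the single-dose screen, raw or plate-pattern-corrected value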;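 also: 0% = DMSO wells with peroxide and 100% = DMSO wells without peroxide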
# Jurkat NFkB inh: inhibitors of the PMA/ionomycin-induced NF-kB reporter in Jurkat cells; inhibition, % at 4 µM; PMA/ionomycin-induced NF-kB luciferase reporter, luminescence; AID 435003; actives 0.53% (n = 330,000); in the data active = inhibition above about 50%
# TAG inh: inhibitors of triacylglycerol accumulation; H9c2 cells, Nile Red lipid (TAG) fluorescence; cells loaded with 200 µM oleic acid; inhibition, % at 12.5 µM; actives 0.66% (n = 230,000); AID 651582;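 active = pattern-corrected inhibition of lipid staining of at least 50% with the nuclear-stain viability signal not falling by more than 50%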;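 also: 0% = DMSO wells and 100% = triacsin C control wells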
# NR2F2 inh: blocks human COUP-TFII nuclear receptor | HEK293T NGFI-A luciferase reporter, luminescence | inhibition, % at 8.6 µM | actives 0.7% (n = 370,000);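 active = inhibition above a per-plate cutoff, mean inhibition of test wells between control levels plus 3 SD, cut at about 38% in these data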;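 also: cells cotransfected with COUP-TFII expression vector driving the NGFI-A reporter; 0% = median of COUP-TF2 test wells and 100% = reporter-only cells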
# Target sequence (P24468 whole entry, looked up): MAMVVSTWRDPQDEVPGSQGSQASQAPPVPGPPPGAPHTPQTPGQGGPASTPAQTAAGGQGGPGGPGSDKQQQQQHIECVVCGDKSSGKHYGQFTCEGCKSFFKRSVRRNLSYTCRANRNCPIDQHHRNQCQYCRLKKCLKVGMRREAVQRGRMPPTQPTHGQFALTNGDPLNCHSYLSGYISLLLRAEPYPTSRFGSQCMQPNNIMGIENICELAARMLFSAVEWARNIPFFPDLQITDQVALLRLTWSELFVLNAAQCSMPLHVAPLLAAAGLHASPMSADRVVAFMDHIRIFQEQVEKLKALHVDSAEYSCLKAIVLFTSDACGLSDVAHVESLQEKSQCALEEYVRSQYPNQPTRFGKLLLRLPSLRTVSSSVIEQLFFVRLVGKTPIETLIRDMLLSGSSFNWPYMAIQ
# Gli-Sufu antag: antagonists of Gli-Sufu signaling. Sufu-KO-LIGHT fibroblasts, Gli luciferase reporter luminescence. inhibition, % at 5 µM. actives 0.74% (n = 340,000);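 active = inhibition above about 55%, limit read from the data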;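 also: 0% = DMSO-treated cells and 100% = wells with medium but no cells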
# Active calls of the source: *; / = no result shown. Hits are enriched below; roughly 2.6% of the tested compounds scored in any of these assays.
SMILES,697 NFkB inh,Cardio protect,Jurkat NFkB inh,TAG inh,NR2F2 inh,Gli-Sufu antag
CC(=O)N1CCc2cc(S(=O)(=O)NCCCN3CCCCC3)ccc21,-11,-4,-9,/,4,4
C[C@H](CO)N1C[C@H](C)[C@@H](CN(C)C(=O)NC2CCCCC2)OCc2cn(nn2)CCCC1=O,/,/,/,/,16,/
CC1(c2ccccc2)NC(=O)N(CC(=O)Nc2cccc(/C=C/c3ccccn3)c2)C1=O (stereo not drawn),-19,68*,-12,-5,-7,-21
Cc1ccccc1OCCCC(=O)Nc1nccs1,-4,-6,-2,/,15,2
COC(=O)[C@]12C[C@H](CC(=O)N3CCOCC3)C(=O)N(CCc3ccc(OC)c(OC)c3)C1=C[C@H](C1CCCC1)O[C@@H]2C,/,/,/,/,-18,/
CC(NC(=O)/C(C#N)=C/c1ccc(Cl)c([N+](=O)[O-])c1)c1ccccc1 (stereo not drawn),3,/,-1,/,-1,-4
COc1cc(C(=O)NC2CCN(C)CC2)ccc1Nc1ncc2c(n1)N(C1CCCC1)CCC(=O)N2C(C)C,/,-20,/,58*,/,30
Cc1cc(C)c(C(=O)CC(=O)c2ccccc2Cl)c(O)c1,-3,51*,13,/,-6,1
O=C(COc1ccccc1Cl)Nc1nc(-c2ccncc2)cs1,-5,0,22,-17,11,10
CC(C)=CC(=O)NCC1CCN(C(=O)C(=O)c2cc3ccccc3o2)CC1,/,/,/,/,3,/
CC1CCCN(CCCNC(=O)c2ccc3c(c2)N(Cc2ccc(F)cc2)C(=O)c2ccccc2S3=O)C1 (stereo not drawn),-52,-1,-11,/,-8,66*
COc1cc(C(=O)NCC(=O)N/N=C/c2ccc(-c3cccc([N+](=O)[O-])c3)o2)cc(OC)c1OC,26,66*,12,/,0,-30
COc1ccc(/C=C2\CCC(C3CCCC3)C2=O)cc1 (stereo not drawn),-94,-4,-65,/,-18,-14
COc1ccc(C[C@H]2CN3C(=NC[C@@H]3Cc3ccccc3)N2CCNC(=O)c2ccc(C)c(Br)c2)cc1,15,-30,10,120*,/,30
CC(C)CCNC(=O)C1CCN(c2cncnc2)CC1,/,/,/,/,7,/
Cc1[nH]c2ccccc2c1C(=O)CSc1nc2ccccc2[nH]1,3,66*,-18,/,-26,/
C=CCc1cccc(/C=N/NC(=O)CCC(=O)Nc2ccc(F)cc2)c1O,-3,57*,24,2,0,3
C1=C(c2ccccc2)CCN(c2nc3ccccc3n3cnnc23)C1,-13,67*,8,0,-1,-4
COc1ccc(OC)c(C(=O)CSc2nnc(SCc3cccc4ccccc34)s2)c1,/,/,/,/,5,/
CC1(C(=O)NCc2cccs2)Cc2c(-c3ccccc3)ccnc2O1 (stereo not drawn),/,4,/,4,34,/
CCN1C(=O)[C@H]2[C@@H](c3ccc(-c4cccc(Cl)c4)c(OC)c3)N[C@@](CC(C)C)(C(=O)OC)[C@H]2C1=O,-6,-10,-14,70*,3,2
CCOC(=O)Cc1n[nH]c(=O)c2ccccc12,15,69*,3,-15,-5,-11
COC(=O)[C@]12C[C@H](CC(=O)NCC34CC5CC(CC(C5)C3)C4)C(=O)N(Cc3ccccc3)C1=C[C@H](C1CCCC1)O[C@@H]2C,/,/,/,/,1,/
Cc1ccc(SCCC(=O)N/N=C/c2ccccc2O)cc1,-53,65*,2,1,-11,-28
O=C(CSc1nc2ccccc2o1)N/N=C/c1ccc(O)c(O)c1,-91,67*,-28,17,-24,4
SMILES,697 NFkB inh,Cardio protect,Jurkat NFkB inh,TAG inh,NR2F2 inh,Gli-Sufu antag
C/C(=N\NC(=O)c1cc(Br)ccc1O)c1ccccn1,-135,32,-28,-9,2,66*
Cc1c[nH]c2cccc(-c3c(Cl)cccc3Cl)c12,/,/,/,/,-18,/
Oc1c(Br)cc(Br)cc1C=Nc1cccc2ncccc12,-30,64*,9,4,7,-4
COc1ccc(-c2nnc(SCC(=O)NN=Cc3c(O)ccc4ccccc34)n2-c2ccc(OC)cc2)cc1,/,/,/,/,-7,/
N#C/C(=C\c1cccnc1)C(=O)Nc1ccccc1,/,4,/,/,-4,1
Cc1c(C(=O)Nc2nc(-c3ccccn3)cs2)oc2ccccc12,1,54*,-1,4,/,-14

# Source: PubChem (several laboratories)
